“And” between values parts separate entries of the source, which are not always exact repeats. Equal entries are not always repeated. Records with an inconclusive call do not appear. The source made the active and inactive calls. Unless noted, calls come from the whole dose curve; as a rule, active = well fitted curve in the direction sought with a large enough effect in the repeat runs; inconclusive = weak or mixed curves; inactive = no such curve, though single readings can be large; an effect the other way counts as inactive or inconclusive.
Tests used:
[1] = qHTS assay to identify small molecule antagonists of the sonic hedgehog signaling (Shh) pathway (AID 1259369; calls by dose curve; note: nearly all actives have a fitted effect of over 45% in size; note: potency is the fitted concentration of half-maximal effect)
Procedure, shortened: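 Luminescence readout: firefly Luc under Gli1 response element in 3T3Gli1-Luc cells (NIH/3T3 clone). Antagonist mode, stimulation by conditioned medium; compound exposure 24hr at 37 C, 5% CO2.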

[2] = qHTS assay to identify small molecule agonists of the androgen receptor (AR) signaling pathway in the presence of an antagonist - cell viability counter screen (AID 1259379);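 note: MDA-kb2 human breast cancer cells carrying an MMTV luciferase reporter; series mostly up to about 92 µM; nearly all actives have a fitted effect of over 25% in size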
Procedure, shortened: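 Viability counter screen: CellTiter-Fluor fluorescence, measured in the same wells as the luciferase read-out. MDA-kb2 cells, 3,000/well, with nilutamide at 3.0uM final and compounds at 15 concentrations, 16 hr at 37C, 0% CO2.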

[3] = qHTS assay to identify small molecule agonists of the estrogen receptor beta (ER-beta) signaling pathway - cell viability counter screen (AID 1259380); note: nearly all actives have a fitted effect of over 30% in size
Procedure, shortened: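 Luminescence read-out (CellTiter-Glo, 30 min, room temp) taken in the same wells as the beta-lactamase reporter assay; ER-beta-UAS-bla HEK293T cells exposed to DMSO-dissolved compounds for 16 hr at 37C in 2% charcoal-stripped FBS medium.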

[4] = qHTS assay to identify small molecule antagonists of the estrogen receptor beta (ER-beta) signaling pathway - cell viability counter screen (AID 1259382);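 note: HEK293T cells carrying ER-beta-UAS-bla reporter stimulated with estradiol; series mostly up to about 92 µM; nearly all actives have a fitted effect of over 55% in size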
Procedure, shortened: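 Luminescent ATP read-out (CellTiter-Glo, 30 min, RT) taken in the same wells as the bla reporter assay. HEK293T ER-beta-UAS-bla cells in 2% charcoal-stripped FBS were exposed to compounds with 1nM E2 for 16 hr at 37C.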

[5] = molecular target: Estrogen receptor (Homo sapiens) (UniProt P03372); experiment: qHTS assay to identify small molecule agonists of the estrogen receptor alpha (ER-alpha) signaling pathway in the presence of an antagonist (AID 1259383; calls by dose curve; note: top concentration of the series differs between compounds; nearly all actives have a fitted effect of over 15% in size)
Procedure, shortened: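 Luciferase luminescence (ONE-Glo, 30min at room temperature) measured in VM7Luc4E2 cells after 22hr compound exposure at 15 concentrations, with 10.0nM ICI-182,780 final present; cells express endogenous ER-alpha and carry four EREs upstream of luciferase.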

[6] = qHTS assay to identify small molecule agonists or antagonists of the thyroid stimulating hormone receptor (TSHR) signaling pathway - wild type cell line counter screen (AID 1259384; calls by dose curve)
Procedure, shortened: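 Counter screen in untransfected Hek293: compounds (15-point titration, triplicate) plus phosphodiesterase inhibitor Ro20-1724 added after 18 h plating; 30 min RT. Intracellular cAMP via competitive d2/cryptate immunoassay, 1 h incubation.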

[7] = qHTS assay to identify small molecule agonists of the estrogen receptor alpha (ER-alpha) signaling pathway in the presence of an antagonist - cell viability counter screen (AID 1259386);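 note: series mostly up to about 92 µM; cells exposed to compounds for 22 h at 37 °C before the viability read; nearly all actives have a fitted effect of over 30% in size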
Procedure, shortened: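 Read-out: CellTiter-Fluor fluorescence after 1hr reagent incubation, measured in the same wells as the luciferase readout. VM7Luc4E2 cells were exposed to 15 compound concentrations with 10.0nM ICI-182,780 for 22hr at 37C.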

[8] = molecular target: Progesterone receptor (Homo sapiens) (UniProt P06401); experiment: qHTS assay to identify small molecule agonists of the progesterone receptor (PR) signaling pathway (AID 1346784; calls by dose curve; note: nearly all actives have a fitted effect of over 30% in size)
Procedure, shortened: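 Using charcoal-stripped serum (2%) to limit endogenous steroids, PR-UAS-bla HEK 293T cells received compounds for 16 hr at 37C after 6 hr plating; beta-lactamase FRET fluorescence was recorded following 2 hr substrate loading at room temperature.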

[9] = qHTS assay to identify small molecule antagonists of the progesterone receptor (PR) signaling pathway - cell viability counter screen (AID 1346798); note: series mostly up to about 92 µM; nearly all actives have a fitted effect of over 50% in size
Procedure, shortened: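 ATP content as viability readout: CellTiter-Glo luminescence, 30 min room temperature, in PR-UAS-bla HEK293T cells after 16 hr compound/R5020 treatment at 37C and 5% CO2.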

[10] = qHTS assay to identify small molecule agonists of the progesterone receptor (PR) signaling pathway - cell viability counter screen (AID 1346799; calls by dose curve; note: nearly all actives have a fitted effect of over 45% in size)
Procedure, shortened: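 Cytotoxicity in PR-bla HEK293T cells: 16 h compound, 37C; CellTiter-Glo added post-FRET read; luminescence after 30 min RT.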

[11] = qHTS assay to identify small molecule antagonists of the TGF-beta/Smad signaling pathway - cell viability counter screen (AID 1346824); note: nearly all actives have a fitted effect of over 50% in size
Procedure, shortened: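 Cytotoxicity counter-screen run in the same wells as the beta-lactamase Smad reporter read: CellTiter-Glo luminescence after 30 min at room temperature. HEK 293T SBE-bla cells had 5 hr compound exposure at 37 C with TGF-beta1 (0.25 ng/mL stock).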

[12] = qHTS assay to identify small molecule agonists of the TGF-beta/Smad signaling pathway - cell viability counter screen (AID 1346829); note: top concentration of the series differs between compounds; nearly all actives have a fitted effect of over 45% in size
Procedure, shortened: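 Luminescence from CellTiter-Glo, read after a 30 min room-temperature incubation, gives cell viability of SBE-bla HEK 293T cells treated 5 hr with compounds at 37 C.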

[13] = qHTS assay to identify small molecule agonists of the TGF-beta/Smad signaling pathway (AID 1346859; active = well fitted activation curve with a large enough effect in the signal ratio in the repeat runs, not every such curve was filed as active; the % refers to the signal ratio; note: series mostly up to about 77 µM)
Procedure, shortened: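 Stable Smad binding element-beta-lactamase HEK 293T cells; 5 hr compound exposure at 37 C under 5% CO2; 2 hr room-temperature substrate step; fluorescence excited at 405 nm, collected at 460 nm and 530 nm.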

[14] = molecular target: Thyrotropin receptor (Homo sapiens) (UniProt P16473); experiment: qHTS assay to identify small molecule antagonists of the thyroid stimulating hormone receptor (TSHR) signaling pathway (AID 1259385; calls by dose curve; note: nearly all actives have a fitted effect of over 20% in size)
Procedure, shortened: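 Antagonist mode: compound-treated TSHR-expressing HEK293 cells were stimulated with 1.5 ng/mL TSH (final) in presence of Ro20-1724 for 30 min at RT. HTRF cAMP detection after 1 h; each compound tested at 15 concentrations, triplicate.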

[15] = molecular target: Thyrotropin-releasing hormone receptor (Homo sapiens) (UniProt P34981); experiment: qHTS assay to identify small molecule antagonists of the thyrotropin-releasing hormone receptor (TRHR) signaling pathway (AID 1346877; active = well fitted inhibition curve with a large enough effect in the repeat runs, not every such curve was filed as active; note: series mostly up to about 51 µM)
Procedure, shortened: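 HEK293/TRHR cells, 18 h, 37 °C; Ca2+ dye 2 h; cpd 5 min RT; TRH 1 nM final; fluorescence read 3 min, 1 s intervals; 15 concs, triplicate.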

[16] = molecular target: Thyrotropin-releasing hormone receptor (Homo sapiens) (UniProt P34981); experiment: qHTS assay to identify small molecule agonists of the thyrotropin-releasing hormone receptor (TRHR) signaling pathway (AID 1346891; calls by dose curve;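 note: HEK293 cells expressing TRHR with calcium dye readout; series mostly up to about 58 µM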)
Procedure, shortened: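 In 1536-format, 1500 TRHR-Hek293 cells per well grew 18 h, took up calcium dye for 2 h at 37 °C, received compound, and were read kinetically; 15-point titrations, triplicates.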

[17] = molecular target: Progesterone receptor (Homo sapiens) (UniProt P06401); experiment: qHTS assay to identify small molecule antagonists of the progesterone receptor (PR) signaling pathway (AID 1346795; active = well fitted inhibition curve with a large enough effect in the signal ratio in the repeat runs, not every such curve was filed as active; the % refers to the signal ratio)
Procedure, shortened: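 Inhibition of R5020-induced (1 nM final) beta-lactamase reporter signal in PR-UAS-bla HEK293T cells was scored by FRET fluorescence after overnight (16 hr) compound treatment.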
% is set by controls: 0 for no effect and ±100 for the full control effect.

Sequence of Estrogen receptor (Homo sapiens) (P03372 whole entry, looked up): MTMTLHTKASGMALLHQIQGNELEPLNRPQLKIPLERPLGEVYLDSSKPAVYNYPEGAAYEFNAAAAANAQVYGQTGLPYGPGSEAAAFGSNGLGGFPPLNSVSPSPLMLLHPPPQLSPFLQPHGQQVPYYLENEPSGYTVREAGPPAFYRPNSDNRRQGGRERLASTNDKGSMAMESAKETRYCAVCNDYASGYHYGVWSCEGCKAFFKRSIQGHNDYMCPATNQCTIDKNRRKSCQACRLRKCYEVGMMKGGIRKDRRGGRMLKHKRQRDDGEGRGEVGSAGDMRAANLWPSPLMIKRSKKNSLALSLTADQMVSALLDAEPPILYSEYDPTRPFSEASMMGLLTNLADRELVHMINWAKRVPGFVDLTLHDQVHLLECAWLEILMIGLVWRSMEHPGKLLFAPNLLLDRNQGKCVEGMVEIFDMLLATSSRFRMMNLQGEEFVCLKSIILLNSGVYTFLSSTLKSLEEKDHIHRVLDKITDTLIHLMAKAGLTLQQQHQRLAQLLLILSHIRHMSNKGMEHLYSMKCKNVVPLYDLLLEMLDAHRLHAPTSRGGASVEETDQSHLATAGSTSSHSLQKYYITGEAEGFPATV
Sequence of Progesterone receptor (Homo sapiens) (P06401 whole entry, looked up): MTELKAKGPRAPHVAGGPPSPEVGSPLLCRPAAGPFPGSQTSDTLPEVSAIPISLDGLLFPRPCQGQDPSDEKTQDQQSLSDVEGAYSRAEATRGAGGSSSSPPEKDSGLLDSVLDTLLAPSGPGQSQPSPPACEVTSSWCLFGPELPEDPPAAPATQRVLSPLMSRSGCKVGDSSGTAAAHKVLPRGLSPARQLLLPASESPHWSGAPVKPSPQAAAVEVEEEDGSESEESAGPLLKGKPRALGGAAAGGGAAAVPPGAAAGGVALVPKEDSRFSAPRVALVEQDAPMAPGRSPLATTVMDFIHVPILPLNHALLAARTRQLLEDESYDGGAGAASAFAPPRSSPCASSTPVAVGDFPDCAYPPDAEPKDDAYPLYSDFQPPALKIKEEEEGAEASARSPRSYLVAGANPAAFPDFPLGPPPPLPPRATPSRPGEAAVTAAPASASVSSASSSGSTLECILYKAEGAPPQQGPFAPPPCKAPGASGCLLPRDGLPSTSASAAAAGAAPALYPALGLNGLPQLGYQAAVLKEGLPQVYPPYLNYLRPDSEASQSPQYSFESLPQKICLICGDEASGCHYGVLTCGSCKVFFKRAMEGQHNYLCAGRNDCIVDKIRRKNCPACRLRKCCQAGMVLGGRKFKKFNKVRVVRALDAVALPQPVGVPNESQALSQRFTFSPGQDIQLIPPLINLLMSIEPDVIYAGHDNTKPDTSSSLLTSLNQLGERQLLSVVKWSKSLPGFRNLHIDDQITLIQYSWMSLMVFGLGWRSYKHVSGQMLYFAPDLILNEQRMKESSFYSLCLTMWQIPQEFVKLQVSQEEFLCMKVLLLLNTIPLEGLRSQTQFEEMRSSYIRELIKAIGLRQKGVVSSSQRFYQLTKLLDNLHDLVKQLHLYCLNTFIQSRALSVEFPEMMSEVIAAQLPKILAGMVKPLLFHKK
Sequence of Thyrotropin-releasing hormone receptor (Homo sapiens) (P34981 whole entry, looked up): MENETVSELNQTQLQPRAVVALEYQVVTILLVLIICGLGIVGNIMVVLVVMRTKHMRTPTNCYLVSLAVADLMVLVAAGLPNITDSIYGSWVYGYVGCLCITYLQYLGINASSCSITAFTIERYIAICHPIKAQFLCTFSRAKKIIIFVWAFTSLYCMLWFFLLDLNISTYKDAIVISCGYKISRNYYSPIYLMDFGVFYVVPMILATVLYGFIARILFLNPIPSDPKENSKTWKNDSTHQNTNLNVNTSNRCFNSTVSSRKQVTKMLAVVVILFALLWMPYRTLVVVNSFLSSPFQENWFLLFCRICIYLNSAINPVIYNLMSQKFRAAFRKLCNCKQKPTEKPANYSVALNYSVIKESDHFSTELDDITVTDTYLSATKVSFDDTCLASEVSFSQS
Sequence of Thyrotropin receptor (Homo sapiens) (P16473 whole entry, looked up): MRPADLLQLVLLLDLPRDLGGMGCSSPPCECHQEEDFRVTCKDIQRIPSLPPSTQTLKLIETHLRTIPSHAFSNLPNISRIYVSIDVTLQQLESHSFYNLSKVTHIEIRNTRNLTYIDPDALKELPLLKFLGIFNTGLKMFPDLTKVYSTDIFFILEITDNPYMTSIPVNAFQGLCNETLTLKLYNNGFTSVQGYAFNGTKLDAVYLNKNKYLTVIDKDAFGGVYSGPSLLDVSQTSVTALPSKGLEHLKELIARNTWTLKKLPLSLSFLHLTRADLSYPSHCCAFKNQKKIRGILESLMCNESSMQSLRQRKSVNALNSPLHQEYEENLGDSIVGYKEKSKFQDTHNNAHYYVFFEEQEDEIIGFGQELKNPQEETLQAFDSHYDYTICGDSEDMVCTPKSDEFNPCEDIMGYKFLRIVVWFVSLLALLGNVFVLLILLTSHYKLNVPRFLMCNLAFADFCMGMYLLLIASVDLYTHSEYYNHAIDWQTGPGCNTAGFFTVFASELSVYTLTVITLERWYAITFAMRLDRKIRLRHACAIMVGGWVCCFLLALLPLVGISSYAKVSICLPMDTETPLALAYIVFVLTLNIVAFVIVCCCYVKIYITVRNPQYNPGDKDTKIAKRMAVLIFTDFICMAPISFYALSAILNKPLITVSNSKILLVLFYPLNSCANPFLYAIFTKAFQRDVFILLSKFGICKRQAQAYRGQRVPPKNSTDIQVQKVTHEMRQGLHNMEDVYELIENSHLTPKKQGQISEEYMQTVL

C=CCC1(C(C)CC)C(=O)NC(=O)NC1=O (stereo not given)
inactive: Potency [1] | Potency [2] | Potency [3] | Potency [4] | Potency [5] | outcome [6] | Potency [7] | Potency [8] | Potency [9] | Potency [10] | outcome [11] | Potency [12] | outcome [13]

CCN[C@@H](C)Cc1cccc(C(F)(F)F)c1
inactive: Potency [1] | Potency [2] | Potency [3] | Potency [4] | Potency [5] | outcome [6] | outcome [14] | Potency [7] | Potency [9] | outcome [11] | Potency [12] | outcome [13] | Potency [15] | outcome [16]

NCC1(CC(=O)O)CCCCC1
inactive: Potency [1] | Potency [2] | Potency [3] | Potency [4] | outcome [6] | outcome [14] | Potency [7] | Potency [8] | Potency [17] | Potency [9] | Potency [10] | outcome [11] | Potency [12] | outcome [13] | Potency [15] | outcome [16]

CN(C)C1CCCCC1
inactive: Potency [1] | Potency [2] | Potency [3] | Potency [4] | Potency [5] | Potency [7] | Potency [8] | Potency [17] | Potency [10] | outcome [11] | Potency [12] | outcome [13] | Potency [15] | outcome [16]

CCCC[N+](=O)[O-]
inactive: Potency [1] | Potency [2] | Potency [3] | Potency [4] | Potency [5] | outcome [6] | outcome [14] | Potency [7] | Potency [8] | Potency [17] | Potency [9] | Potency [10] | outcome [11] | Potency [12] | outcome [13] | Potency [15] | outcome [16]

CCCCCCCCSC(=O)Oc1cc(Cl)nnc1-c1ccccc1
inactive: Potency [1] | Potency [2] | Potency [3] | Potency [4] | Potency [5] | Potency [7] | Potency [8] | Potency [10] | Potency [12] | outcome [13] | Potency [15] | outcome [16]

O=P(O)(O)c1ccccc1
inactive: Potency [1] | Potency [2] | Potency [3] | Potency [4] | Potency [5] | outcome [6] | outcome [14] | Potency [7] | Potency [8] | Potency [17] | Potency [9] | Potency [10] | Potency [12] | outcome [13] | Potency [15] | outcome [16]

CN1COCN(Cc2cnc(Cl)s2)/C1=N\[N+](=O)[O-]
inactive: Potency [1] | Potency [2] | Potency [3] | Potency [4] | outcome [6] | Potency [7] | Potency [8] | Potency [17] | Potency [9] | Potency [10] | Potency [12] | outcome [13] | Potency [15] | outcome [16]

Cc1cccc2sc3nncn3c12
inactive: Potency [1] | Potency [2] | Potency [3] | Potency [4] | Potency [5] | outcome [6] | outcome [14] | Potency [7] | Potency [8] | Potency [17] | Potency [10] | outcome [11] | Potency [12] | outcome [13] | Potency [15] | outcome [16]

C(COCC1CO1)OCC1CO1 (stereo not given)
active: Potency [1] 34.4 µM
inactive: Potency [2] | Potency [3] | Potency [4] | Potency [5] | outcome [6] | Potency [7] | Potency [8] | Potency [17] | Potency [9] | Potency [10] | Potency [12] | outcome [13] | Potency [15] | outcome [16]

CCCCCCC(=O)CCCCCC/C=C/C[C@@H](O)[C@H](O)[C@@](N)(CO)C(=O)O
inactive: activity change, negative = inhibition [1] 34.1% [at 19 µM] | activity change, negative = cytotoxicity [2] 2.63% [at 19 µM] | activity change, negative = cytotoxicity [3] -0.265% [at 19 µM] | activity change, negative = cytotoxicity [4] 5.36% [at 19 µM] | activation [5] -1.01% [at 19 µM] | cAMP activity change [6] 0.106% [at 18.9 µM] | activity change, negative = cytotoxicity [7] -0.798% [at 19 µM] | activation [8] -0.536% [at 19 µM] | activity change, negative = inhibition [17] 0.638% [at 18.9 µM] | activity change, negative = cytotoxicity [9] -9.78% [at 18.9 µM] | activity change, negative = cytotoxicity [10] -2.82% [at 19 µM] | viability change, negative = cytotoxic [11] -3.48% [at 15.8 µM] | activity change, negative = cytotoxicity [12] 4.19% [at 15.8 µM] | activation [13] -6.21% [at 15.8 µM] | activity, negative = inhibition [15] 7.27% [at 10.5 µM] | activation [16] 0.008% [at 11.8 µM]

Brc1c(Br)c(Br)c(Br)c(Br)c1Br
inactive: activity change, negative = inhibition [1] -28% [at 8.39 µM] | activity change, negative = cytotoxicity [2] 0.311% [at 8.39 µM] | activity change, negative = cytotoxicity [3] -3.01% [at 8.39 µM] | activity change, negative = cytotoxicity [4] -0.381% [at 8.39 µM] | activation [5] -2.37% [at 8.39 µM] | cAMP activity change [6] 7.95% [at 8.39 µM] | activity change, negative = inhibition [14] 0.318% [at 8.39 µM] | activity change, negative = cytotoxicity [7] 2.08% [at 8.39 µM] | activity change, negative = cytotoxicity [9] -1.74% [at 8.39 µM] | activity change, negative = cytotoxicity [10] 33% [at 8.39 µM] | viability change, negative = cytotoxic [11] -1.01% [at 6.97 µM] | activity change, negative = cytotoxicity [12] -6.42% [at 6.97 µM] | activation [13] 3.82% [at 6.97 µM]

CCCCCCCC(=O)Cl
inactive: Potency [1] | Potency [2] | Potency [3] | Potency [4] | Potency [5] | outcome [6] | outcome [14] | Potency [7] | Potency [8] | Potency [17] | Potency [9] | Potency [10] | outcome [11] | Potency [12] | outcome [13] | Potency [15] | outcome [16]

CC(C)(C)c1cc(O)ccc1O
active: Potency [1] 7.7 µM and 3.86 µM
inactive: Potency [2] | Potency [3] | Potency [4] | Potency [5] | Potency [7] | Potency [8] | Potency [17] | Potency [12] | outcome [13] | Potency [15] | outcome [16]
